Results published in PubChem BioAssay (Tox21).
Records with an inconclusive call do not appear. The source made the active and inactive calls. Unless noted, calls come from the whole dose curve; as a rule, active = well fitted curve in the direction sought with a large enough effect in the repeat runs; inconclusive = weak or mixed curves; inactive = no such curve, though single readings can be large; an effect the other way counts as inactive or inconclusive.

Assays:
[1] = biological target: Estrogen receptor beta (Homo sapiens) (UniProt Q92731); experiment: qHTS assay to identify small molecule agonists of the estrogen receptor beta (ER-beta) signaling pathway (AID 1259377; active = well fitted activation curve with a large enough effect in the signal ratio in the repeat runs, not every such curve was filed as active; the % refers to the signal ratio)
Chain of Estrogen receptor beta (Homo sapiens) (Q92731 whole entry, looked up): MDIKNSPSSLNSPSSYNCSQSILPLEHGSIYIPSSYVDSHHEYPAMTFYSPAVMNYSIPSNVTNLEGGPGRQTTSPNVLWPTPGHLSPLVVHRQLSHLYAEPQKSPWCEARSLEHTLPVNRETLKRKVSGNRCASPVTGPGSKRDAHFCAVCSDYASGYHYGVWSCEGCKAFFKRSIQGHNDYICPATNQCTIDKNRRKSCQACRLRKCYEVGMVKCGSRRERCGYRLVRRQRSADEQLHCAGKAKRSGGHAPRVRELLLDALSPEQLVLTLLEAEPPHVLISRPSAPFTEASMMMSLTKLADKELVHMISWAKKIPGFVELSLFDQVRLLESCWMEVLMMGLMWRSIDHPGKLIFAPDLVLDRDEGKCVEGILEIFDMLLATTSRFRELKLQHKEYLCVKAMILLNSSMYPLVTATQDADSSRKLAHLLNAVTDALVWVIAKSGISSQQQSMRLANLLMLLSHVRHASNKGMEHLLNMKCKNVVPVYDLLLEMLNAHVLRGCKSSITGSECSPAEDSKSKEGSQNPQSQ
Procedure, shortened: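 Read-out: beta-lactamase FRET fluorescence. Cell line: ER-beta-UAS-bla HEK293T in 2% charcoal-stripped FBS. Exposure: 16 hr at 37C. Substrate step: 2 h at room temperature.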

[2] = biological target: Estrogen receptor beta (Homo sapiens) (UniProt Q92731); experiment: qHTS assay to identify small molecule antagonists of the estrogen receptor beta (ER-beta) signaling pathway (AID 1259378; active = well fitted inhibition curve with a large enough effect in the signal ratio in the repeat runs, not every such curve was filed as active; the % refers to the signal ratio; note: potency is the fitted concentration of half-maximal effect)
Procedure, shortened: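 Antagonist mode: compounds added to beta-lactamase reporter HEK293T ER-beta-UAS cells stimulated with E2 (1nM final), 16 hr at 37C. LiveBLAzer B/G FRET substrate, 2 hours room temperature, fluorescence read-out.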

[3] = qHTS assay to identify small molecule agonists of the androgen receptor (AR) signaling pathway in the presence of an antagonist - cell viability counter screen (AID 1259379); note: nearly all actives have a fitted effect of over 25% in size; note: potency is the fitted concentration of half-maximal effect
Procedure, shortened: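 MDA-kb2 human breast carcinoma cells (stable MMTV-luciferase, AR/GR responsive) were seeded 3,000 cells/well, pre-incubated 5 hr at 37C without CO2, then given 3.0uM nilutamide and compounds at 15 concentrations for 16 hr. Viability was read by CellTiter-Fluor fluorescence.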

[4] = qHTS assay to identify small molecule agonists of the estrogen receptor beta (ER-beta) signaling pathway - cell viability counter screen (AID 1259380); note: nearly all actives have a fitted effect of over 30% in size; note: potency is the fitted concentration of half-maximal effect
Procedure, shortened: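 ER-beta-UAS-bla HEK293T cells in medium with 2% charcoal-stripped FBS were preincubated 6 hr at 37C, dosed with compound in DMSO for 16 hr, then after the bla read, CellTiter-Glo was added for 30 min at room temperature; luminescence recorded.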

[5] = qHTS assay to identify small molecule antagonists of the estrogen receptor beta (ER-beta) signaling pathway - cell viability counter screen (AID 1259382);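 note: HEK293T cells carrying ER-beta-UAS-bla reporter stimulated with estradiol; series mostly up to about 92 µM; nearly all actives have a fitted effect of over 55% in size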
Procedure, shortened: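 ER-beta-UAS-bla HEK293T cells (2,000/well, 2% charcoal-stripped FBS) were pre-incubated 6 hr at 37C, then given compound plus 1nM final 17-beta-estradiol for 16 hr. Viability was read in the same wells by CellTiter-Glo luminescence after 30 min at room temperature.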

[6] = qHTS assay to identify small molecule agonists or antagonists of the thyroid stimulating hormone receptor (TSHR) signaling pathway - wild type cell line counter screen (AID 1259384; calls by dose curve)
Procedure, shortened: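 Counter screen in untransfected Hek293: compounds (15-point titration, triplicate) plus phosphodiesterase inhibitor Ro20-1724 added after 18 h plating; 30 min RT. Intracellular cAMP via competitive d2/cryptate immunoassay, 1 h incubation.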

[7] = biological target: Thyrotropin receptor (Homo sapiens) (UniProt P16473); experiment: qHTS assay to identify small molecule antagonists of the thyroid stimulating hormone receptor (TSHR) signaling pathway (AID 1259385; calls by dose curve; note: nearly all actives have a fitted effect of over 20% in size)
Chain of Thyrotropin receptor (Homo sapiens) (P16473 whole entry, looked up): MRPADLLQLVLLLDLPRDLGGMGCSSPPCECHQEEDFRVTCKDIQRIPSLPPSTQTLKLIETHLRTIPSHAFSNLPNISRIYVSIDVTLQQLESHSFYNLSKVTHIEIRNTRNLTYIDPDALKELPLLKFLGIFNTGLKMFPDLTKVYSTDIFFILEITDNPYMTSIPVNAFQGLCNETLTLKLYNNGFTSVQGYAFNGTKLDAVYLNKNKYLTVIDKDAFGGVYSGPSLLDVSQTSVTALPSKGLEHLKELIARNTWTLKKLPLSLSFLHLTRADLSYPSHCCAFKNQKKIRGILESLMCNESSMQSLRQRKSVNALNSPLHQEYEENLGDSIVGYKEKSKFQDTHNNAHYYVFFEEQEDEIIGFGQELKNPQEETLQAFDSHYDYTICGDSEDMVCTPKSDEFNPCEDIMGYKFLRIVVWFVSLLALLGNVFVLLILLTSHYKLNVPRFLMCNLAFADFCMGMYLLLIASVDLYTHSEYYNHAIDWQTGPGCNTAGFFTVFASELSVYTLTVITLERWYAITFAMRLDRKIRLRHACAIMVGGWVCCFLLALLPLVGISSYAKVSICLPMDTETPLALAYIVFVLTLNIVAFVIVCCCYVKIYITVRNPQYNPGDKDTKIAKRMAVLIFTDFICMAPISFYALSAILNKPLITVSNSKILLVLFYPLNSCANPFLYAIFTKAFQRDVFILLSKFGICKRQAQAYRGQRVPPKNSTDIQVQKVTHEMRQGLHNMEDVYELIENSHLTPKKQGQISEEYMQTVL
Procedure, shortened: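 Antagonist mode: compound-treated TSHR-expressing HEK293 cells were stimulated with 1.5 ng/mL TSH (final) in presence of Ro20-1724 for 30 min at RT. HTRF cAMP detection after 1 h; each compound tested at 15 concentrations, triplicate.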

[8] = qHTS assay to identify small molecule agonists of the estrogen receptor alpha (ER-alpha) signaling pathway in the presence of an antagonist - cell viability counter screen (AID 1259386);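 note: series mostly up to about 92 µM; cells exposed to compounds for 22 h at 37 °C before the viability read; nearly all actives have a fitted effect of over 30% in size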
Procedure, shortened: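 VM7Luc4E2 cells (endogenous full-length ER-alpha, 4×ERE-luciferase) were held 5 days in phenol red-free medium with 10% charcoal-stripped FBS, plated, then given 10.0nM ICI-182,780 and compounds at 15 concentrations for 22hr at 37C; viability read by CellTiter-Fluor fluorescence.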

[9] = biological target: Progesterone receptor (Homo sapiens) (UniProt P06401); experiment: qHTS assay to identify small molecule agonists of the progesterone receptor (PR) signaling pathway (AID 1346784; calls by dose curve; note: nearly all actives have a fitted effect of over 30% in size)
Chain of Progesterone receptor (Homo sapiens) (P06401 whole entry, looked up): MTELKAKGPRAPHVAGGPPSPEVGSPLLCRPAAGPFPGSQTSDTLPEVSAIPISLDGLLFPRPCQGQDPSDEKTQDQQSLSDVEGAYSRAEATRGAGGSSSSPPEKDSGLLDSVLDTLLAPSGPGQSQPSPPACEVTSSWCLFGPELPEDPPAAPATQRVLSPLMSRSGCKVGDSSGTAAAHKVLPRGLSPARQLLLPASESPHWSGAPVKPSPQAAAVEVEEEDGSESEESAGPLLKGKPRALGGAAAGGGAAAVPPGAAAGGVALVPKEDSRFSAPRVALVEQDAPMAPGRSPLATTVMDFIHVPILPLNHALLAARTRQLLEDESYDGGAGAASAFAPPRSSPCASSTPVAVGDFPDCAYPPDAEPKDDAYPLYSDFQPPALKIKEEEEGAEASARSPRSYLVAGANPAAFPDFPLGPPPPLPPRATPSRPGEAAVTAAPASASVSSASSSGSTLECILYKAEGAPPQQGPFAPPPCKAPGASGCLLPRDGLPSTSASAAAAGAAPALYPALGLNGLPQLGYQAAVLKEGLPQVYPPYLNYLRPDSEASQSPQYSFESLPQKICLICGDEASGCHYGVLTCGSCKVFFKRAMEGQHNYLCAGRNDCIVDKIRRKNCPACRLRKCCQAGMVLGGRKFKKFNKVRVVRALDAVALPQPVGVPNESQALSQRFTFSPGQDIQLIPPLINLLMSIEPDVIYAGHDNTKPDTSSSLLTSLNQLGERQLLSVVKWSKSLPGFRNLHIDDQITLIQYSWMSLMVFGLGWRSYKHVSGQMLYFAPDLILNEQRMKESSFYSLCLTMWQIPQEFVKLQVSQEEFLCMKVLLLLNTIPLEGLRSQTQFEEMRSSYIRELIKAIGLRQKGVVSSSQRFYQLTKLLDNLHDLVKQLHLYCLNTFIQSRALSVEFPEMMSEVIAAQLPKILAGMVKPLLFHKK
Procedure, shortened: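 Compounds were tested for PR agonism in HEK 293T cells bearing a beta-lactamase gene under UAS control. Treatment lasted 16 hr at 37C; signal came from fluorescence of a FRET substrate.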

[10] = biological target: Progesterone receptor (Homo sapiens) (UniProt P06401); experiment: qHTS assay to identify small molecule antagonists of the progesterone receptor (PR) signaling pathway (AID 1346795; active = well fitted inhibition curve with a large enough effect in the signal ratio in the repeat runs, not every such curve was filed as active; the % refers to the signal ratio)
Procedure, shortened: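 In HEK293T cells bearing the PR-UAS-bla reporter, compound effects on promegestone-driven (1 nM) beta-lactamase expression are assessed after 16 hr using a fluorescent FRET substrate incubated 2 hr at room temperature.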

[11] = qHTS assay to identify small molecule agonists of the progesterone receptor (PR) signaling pathway - cell viability counter screen (AID 1346799; calls by dose curve; note: nearly all actives have a fitted effect of over 45% in size; note: potency is the fitted concentration of half-maximal effect)
Procedure, shortened: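 Here, 3,000 PR-UAS-bla HEK293T cells per well were treated with compounds for 16 hr after a 6 hr preincubation at 37C and 5% CO2; cell viability is the CellTiter-Glo luminescence signal.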

[12] = qHTS assay to identify small molecule antagonists of the TGF-beta/Smad signaling pathway - cell viability counter screen (AID 1346824); note: nearly all actives have a fitted effect of over 50% in size
Procedure, shortened: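 Cytotoxicity counter-screen run in the same wells as the beta-lactamase Smad reporter read: CellTiter-Glo luminescence after 30 min at room temperature. HEK 293T SBE-bla cells had 5 hr compound exposure at 37 C with TGF-beta1 (0.25 ng/mL stock).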

[13] = qHTS assay to identify small molecule agonists of the TGF-beta/Smad signaling pathway - cell viability counter screen (AID 1346829); note: top concentration of the series differs between compounds; nearly all actives have a fitted effect of over 45% in size
Procedure, shortened: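 CellTiter-Glo luminescence readout; SBE-bla HEK 293T cells, overnight plating, compound 5 hr at 37 C/5% CO2, then bla substrate 2 hr RT, then CellTiter-Glo 30 min RT.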

[14] = qHTS assay to identify small molecule agonists of the TGF-beta/Smad signaling pathway (AID 1346859; active = well fitted activation curve with a large enough effect in the signal ratio in the repeat runs, not every such curve was filed as active; the % refers to the signal ratio; note: potency is the fitted concentration of half-maximal effect; for activation: series mostly up to about 77 µM)
Procedure, shortened: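 Each well held 4,000 SBE-bla HEK 293T cells incubated overnight before compound addition; 5 hr later the cleavable FRET substrate went on for 2 hr at room temperature, and fluorescence was read at two emissions.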

[15] = qHTS assay to identify small molecule antagonists of the progesterone receptor (PR) signaling pathway - cell viability counter screen (AID 1346798); note: nearly all actives have a fitted effect of over 50% in size; note: potency is the fitted concentration of half-maximal effect
Procedure, shortened: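 Following a 4 hr attachment, PR-UAS-bla HEK293T cells in charcoal-stripped FBS medium were exposed to compounds with R5020 for 16 hr; CellTiter-Glo was added and luminescence read after 30 min at room temperature.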

[16] = Human pregnane X receptor (PXR) small molecule agonists, qHTS cell viability counter screen (AID 1346977); note: nearly all actives have a fitted effect of over 50% in size; note: potency is the fitted concentration of half-maximal effect
Procedure, shortened: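 Tox21 qHTS format; PXR-Luc HepG2, 2,000/well, charcoal-stripped FBS 5%. Cpd exposure 24hr. Read: CellTiter-Fluor fluorescence, multiplexed with luciferase.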

[17] = biological target: Thyrotropin-releasing hormone receptor (Homo sapiens) (UniProt P34981); experiment: qHTS assay to identify small molecule antagonists of the thyrotropin-releasing hormone receptor (TRHR) signaling pathway (AID 1346877; active = well fitted inhibition curve with a large enough effect in the repeat runs, not every such curve was filed as active; note: series mostly up to about 51 µM)
Chain of Thyrotropin-releasing hormone receptor (Homo sapiens) (P34981 whole entry, looked up): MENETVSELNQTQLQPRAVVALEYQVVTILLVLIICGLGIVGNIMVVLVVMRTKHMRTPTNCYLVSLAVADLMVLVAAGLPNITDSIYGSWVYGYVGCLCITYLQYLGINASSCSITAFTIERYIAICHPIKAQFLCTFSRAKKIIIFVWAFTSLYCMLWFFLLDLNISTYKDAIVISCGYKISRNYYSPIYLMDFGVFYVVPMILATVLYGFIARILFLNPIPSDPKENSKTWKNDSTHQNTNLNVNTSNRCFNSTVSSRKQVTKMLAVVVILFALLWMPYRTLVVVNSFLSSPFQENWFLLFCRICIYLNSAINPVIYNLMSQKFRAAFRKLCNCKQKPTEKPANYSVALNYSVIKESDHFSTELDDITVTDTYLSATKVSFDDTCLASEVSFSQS
Procedure, shortened: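 TRHR-expressing HEK293 cells were seeded, cultured 18 h at 37 °C, then loaded with calcium dye for 2 h. Compounds were pre-incubated 5 min at room temperature before 1 nM TRH (final) was added, and kinetic fluorescence was recorded for 3 min.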

[18] = biological target: Thyrotropin-releasing hormone receptor (Homo sapiens) (UniProt P34981); experiment: qHTS assay to identify small molecule agonists of the thyrotropin-releasing hormone receptor (TRHR) signaling pathway (AID 1346891; calls by dose curve; note: series mostly up to about 58 µM)
Procedure, shortened: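 Screening of agonists relied on calcium signalling in HEK293 cells expressing human TRHR: dye loading 2 h at 37 °C preceded compound addition and a 3-min fluorescence time course.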

[19] = biological target: Estrogen receptor (Homo sapiens) (UniProt P03372); experiment: qHTS assay to identify small molecule agonists of the estrogen receptor alpha (ER-alpha) signaling pathway in the presence of an antagonist (AID 1259383; calls by dose curve; note: top concentration of the series differs between compounds; nearly all actives have a fitted effect of over 15% in size)
Chain of Estrogen receptor (Homo sapiens) (P03372 whole entry, looked up): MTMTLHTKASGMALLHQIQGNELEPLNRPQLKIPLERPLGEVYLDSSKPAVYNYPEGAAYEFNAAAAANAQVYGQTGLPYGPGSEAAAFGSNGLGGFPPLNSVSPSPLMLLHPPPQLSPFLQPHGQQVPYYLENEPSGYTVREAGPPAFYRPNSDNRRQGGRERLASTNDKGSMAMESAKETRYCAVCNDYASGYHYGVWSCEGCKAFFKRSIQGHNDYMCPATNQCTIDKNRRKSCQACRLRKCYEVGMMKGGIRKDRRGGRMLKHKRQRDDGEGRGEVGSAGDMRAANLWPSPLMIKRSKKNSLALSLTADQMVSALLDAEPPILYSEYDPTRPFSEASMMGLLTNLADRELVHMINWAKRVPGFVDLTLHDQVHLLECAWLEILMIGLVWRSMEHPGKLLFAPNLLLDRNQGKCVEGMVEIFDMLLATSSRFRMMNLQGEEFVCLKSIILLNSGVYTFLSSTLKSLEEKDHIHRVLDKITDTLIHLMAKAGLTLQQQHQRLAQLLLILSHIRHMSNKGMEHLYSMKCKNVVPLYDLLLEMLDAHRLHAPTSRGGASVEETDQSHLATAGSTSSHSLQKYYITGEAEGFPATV
Procedure, shortened: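 VM7Luc4E2 cells (endogenous full-length ER-alpha, 4×ERE-luciferase) were precultured 5 days in phenol red-free medium with 10% charcoal-stripped FBS, given 10.0nM ICI-182,780 (final), then treated with compounds at 15 concentrations for 22hr at 37C; luminescence read with ONE-Glo.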

[20] = biological target: Androgen receptor (Homo sapiens) (UniProt P10275); experiment: qHTS assay to identify small molecule agonists of the androgen receptor (AR) signaling pathway in the presence of an antagonist (AID 1259381; calls by dose curve; note: nearly all actives have a fitted effect of over 15% in size)
Chain of Androgen receptor (Homo sapiens) (P10275 whole entry, looked up): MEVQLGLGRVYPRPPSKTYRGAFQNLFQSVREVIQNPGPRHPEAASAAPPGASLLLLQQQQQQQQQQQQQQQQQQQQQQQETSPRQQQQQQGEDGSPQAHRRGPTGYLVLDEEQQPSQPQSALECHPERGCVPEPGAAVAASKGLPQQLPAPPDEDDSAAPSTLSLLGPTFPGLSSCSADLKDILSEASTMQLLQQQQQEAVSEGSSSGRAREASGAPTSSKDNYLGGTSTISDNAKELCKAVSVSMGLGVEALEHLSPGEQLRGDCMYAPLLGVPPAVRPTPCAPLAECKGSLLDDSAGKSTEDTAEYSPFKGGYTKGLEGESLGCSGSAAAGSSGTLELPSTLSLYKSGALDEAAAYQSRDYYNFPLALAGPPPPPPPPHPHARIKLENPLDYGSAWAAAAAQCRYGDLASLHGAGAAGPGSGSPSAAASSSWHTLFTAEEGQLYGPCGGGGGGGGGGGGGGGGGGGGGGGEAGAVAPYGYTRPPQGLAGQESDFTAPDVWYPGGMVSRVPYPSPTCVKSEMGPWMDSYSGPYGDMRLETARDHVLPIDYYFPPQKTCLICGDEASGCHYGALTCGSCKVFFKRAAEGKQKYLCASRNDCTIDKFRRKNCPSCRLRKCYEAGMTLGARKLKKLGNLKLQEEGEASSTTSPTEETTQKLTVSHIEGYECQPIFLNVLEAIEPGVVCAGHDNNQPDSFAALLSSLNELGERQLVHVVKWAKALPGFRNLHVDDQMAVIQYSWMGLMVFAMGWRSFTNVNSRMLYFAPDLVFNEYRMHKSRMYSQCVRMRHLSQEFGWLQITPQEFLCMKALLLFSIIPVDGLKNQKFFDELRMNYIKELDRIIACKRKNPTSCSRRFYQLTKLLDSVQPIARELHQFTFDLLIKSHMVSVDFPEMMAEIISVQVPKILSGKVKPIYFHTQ
Procedure, shortened: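 MDA-kb2 human breast carcinoma cells carrying an MMTV-luciferase reporter (AR- and GR-responsive) were treated with compounds at 15 concentrations plus 3.0uM final nilutamide for 16hr at 37C without CO2; luminescence was read after ONE-Glo addition.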

Measured: Potency

CCN(CC)C(=O)N1CCN(C)CC1
not listed: [15] | [16] | [17] | [18] | [19] | [20]
inactive: all other assays above

Cc1ccc(Cl)cc1N
not listed: [10] | [12] | [17] | [18] | [19] | [20]
inactive: all other assays above

CC(=O)NCCO
not listed: [17] | [18] | [19] | [20]
inactive: all other assays above

CC1=CC[C@@]23C[C@@H]1C(C)(C)[C@@H]2CC[C@H]3C
not listed: [10] | [12] | [19] | [20]
inactive: all other assays above

Nc1nc2ccc(OC(F)(F)F)cc2s1
not listed: [5] | [7] | [10] | [17] | [18] | [19] | [20]
inactive: all other assays above

CCCOC(=O)c1c(Cl)c(Cl)c(Cl)c(Cl)c1C(=O)OCCC
inactive: [1] | [2] | [3] | [4] | [8] | [11] | [13] | [14] | [17] | [18] | [16]

CC[C@@H](CO)NCCN[C@@H](CC)CO
not listed: [5] | [10] | [12] | [15] | [17] | [18] | [19] | [20]
inactive: all other assays above

CC(=O)OCCC1CCCCC1
not listed: [6] | [7] | [13] | [20]
inactive: all other assays above

Nc1ccn([C@H]2CS[C@@H](CO)O2)c(=O)n1
not listed: [5] | [8] | [12] | [17] | [18] | [19] | [20]
inactive: all other assays above

CC[C@H]1OC(=O)[C@H](C)[C@@H](O[C@H]2C[C@@](C)(OC)[C@@H](O)[C@H](C)O2)[C@H](C)[C@@H](O[C@@H]2O[C@H](C)C[C@H](N(C)C)[C@H]2O)[C@](C)(O)C[C@@H](C)CN(C)[C@H](C)[C@@H](O)[C@]1(C)O
active: [16] 18.1 µM
not listed: [7] | [8] | [10] | [11] | [18] | [20]
inactive: all other assays above

CCCCCCC(O)CCOC(C)=O (configuration not stated)
not listed: [5] | [7] | [9] | [13] | [18] | [20]
inactive: all other assays above

CC1CCCO1 (configuration not stated)
not listed: [6] | [7] | [10] | [12] | [15] | [16] | [19] | [20]
inactive: all other assays above

COC(=O)CC(C(C)=O)C(=O)OC (configuration not stated)
not listed: [4] | [5] | [14]
inactive: all other assays above

CCN(CC)CCOc1ccccc1C(=O)CCc1ccccc1
active: [4] 21.1 µM | [15] 11.9 µM | [11] 9.44 µM
not listed: [5] | [7] | [12] | [14] | [16] | [18] | [20]
inactive: all other assays above

CCN(CC)C(=O)/C(C#N)=C/c1cc(O)c(O)c([N+](=O)[O-])c1
active: [3] 23.7 µM
not listed: [2] | [8] | [9] | [11] | [14] | [15] | [16]
inactive: all other assays above

C1=CCC2CC=CC2C1 (configuration not stated)
not listed: [2] | [15] | [19]
inactive: all other assays above

CCc1ccc(C)cc1
not listed: [2] | [6] | [7] | [14] | [19]
inactive: all other assays above

COc1ccc(N)c([N+](=O)[O-])c1
not listed: [3] | [8] | [16] | [19] | [20]
inactive: all other assays above

CCOC(=O)c1c(N)sc2c1CCN(Cc1ccccc1)C2
active: [14] 7.56 µM
not listed: [4] | [8] | [9] | [12] | [13] | [15] | [20]
inactive: all other assays above

COC(OC)OC
not listed: [2] | [13] | [14] | [17] | [18] | [20]
inactive: all other assays above

CCCCCc1ccco1
active: [2] 25.1 µM
not listed: [4] | [9] | [13] | [14] | [15] | [19] | [20]
inactive: all other assays above

CCC(C)(C)C(=O)O
not listed: [2] | [7] | [8] | [13] | [15] | [18]
inactive: all other assays above

CC(=O)c1ccc[nH]1
not listed: [2] | [8] | [10] | [18]
inactive: all other assays above

O=[N+]([O-])C1(Br)COCOC1
not listed: [4] | [7] | [8] | [10] | [12] | [16] | [20]
inactive: all other assays above

COC(=O)Nc1nc2ccc(C(=O)C3CC3)cc2[nH]1
inactive: [1] | [2] | [4] | [5] | [19] | [6] | [8] | [9] | [12] | [13] | [16]

O=C(CCS)OCC(COC(=O)CCS)(COC(=O)CCS)COC(=O)CCS
not listed: [3] | [4] | [10] | [15] | [20]
inactive: all other assays above

O=C1CC[C@@H](C(=O)O)N1
not listed: [2] | [19]
inactive: all other assays above

CC(C)C1CCC(C(=O)N[C@H](Cc2ccccc2)C(=O)O)CC1 (some centres not stated)
not listed: [2] | [10] | [17] | [18] | [20]
inactive: all other assays above
